# Assay results: PubChem BioAssay (NCI)
# The panel holds about 83,000 compounds, 20% with a hit somewhere; the sample as a whole holds those more often.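 Note: values are percent growth. 100 is the growth of untreated cells, values between 100 and 0 indicate rising inhibition; between -100 and 0 indicates cell death.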 Unmarked numbers belong to inactive results. Active and inactive are the calls of the source. The calls were made as follows: active = growth percent below 10; inactive = the rest.
# Legend:
# Assay in all cases: NCI-60 one-dose screen, 48 h (100 = growth as untreated, 0 = no growth, -100 = all killed)
# Conditions in all cases: 10 µM unless noted
# SR leukemia = system: SR leukemia
# RPMI-8226 leukemia = system: RPMI-8226 leukemia
# OVCAR-8 ovarian = system: OVCAR-8 ovarian
# OVCAR-5 ovarian = system: OVCAR-5 ovarian
# OVCAR-4 ovarian = system: OVCAR-4 ovarian
# SK-OV-3 ovarian = system: SK-OV-3 ovarian
# IGROV1 ovarian = system: IGROV1 ovarian
# OVCAR-3 ovarian = system: OVCAR-3 ovarian
# HS 578T breast = system: HS 578T breast
# NCI/ADR-RES ovarian = system: NCI/ADR-RES ovarian
SMILES,growth (SR leukemia),growth (RPMI-8226 leukemia),growth (OVCAR-8 ovarian),growth (OVCAR-5 ovarian),growth (OVCAR-4 ovarian),growth (SK-OV-3 ovarian),growth (IGROV1 ovarian),growth (OVCAR-3 ovarian),growth (HS 578T breast),growth (NCI/ADR-RES ovarian)
COc1ccc(Cn2cc3c(c2-c2ccc(OC)cc2)CCc2cnoc2-3)cc1,1.81% (active),16.7%,23.8%,52.2%,35.9%,3.54% (active),-2.82% (active),-18.2% (active),-2.76% (active),-3.57% (active)
c1ccc(Nc2ncc3c(n2)-c2cccn2CC3)cc1,101%,97%,104%,77.9%,40.3%,88.9%,54.5%,82.7%,91.6%,98.7%
FC(F)(F)c1cccc(-c2[nH]ncc2-c2nnnn2-c2ccccc2)c1,25.6%,29.6%,58.9%,69.6%,66.4%,55.4%,56.2%,48.4%,43.6%,12.2%
NCCCOc1cc(Cl)ccc1NC(=O)c1cc2ccccc2cc1OCCCN,-38.9% (active),-43.9% (active),-73.3% (active),-72.3% (active),-70.6% (active),-42.4% (active),-43.5% (active),-86.9% (active),-56.4% (active),57.2%
C=CC1CN2CCC1CC2C(O)c1ccnc2ccc(OC)cc12 (stereo not given),113%,108%,88.4%,93.1%,102%,93.9%,-5.34% (active),105%,99.9%,107%
COc1cc(-c2nc3c(c(C)nc4c3nnn4-c3ccccc3)c(=O)o2)cc(OC)c1OC,108%,105%,107%,103%,114%,115%,112%,116%,103%,115%
CC(=O)Nc1ccc(C(=O)/C=C/c2ccc(N(C)C)cc2)cc1,96.6%,102%,102%,106%,109%,101%,95.4%,105%,101%,99.3%
COc1ccc(-c2nc(SCC(C)C)nc(Nc3ccccc3)c2C#N)cc1,48.9%,87.6%,74.4%,103%,-12.2% (active),97.6%,74.7%,46.2%,72.7%,85.9%
COC(=O)c1cc(O)c2cc3c(cc2c1-c1cc(OC)c(OC)c(OC)c1)OCO3,24.3%,4.51% (active),45.8%,45%,71.3%,22.2%,44%,8.41% (active),-2% (active),3.4% (active)
COC1(OC)N=C(N)C2(C#N)C3(C(=O)Nc4ccccc43)C12C#N (stereo not given),6.82% (active),49.7%,94.2%,65.1%,60%,77.4%,63.5%,84%,67.2%,100%
COC(=O)c1ccc2[nH]c(O)c(C(=Nc3ccc(N(C)C(=O)CN4CCN(C)CC4)cc3)c3ccc(C)cc3)c2c1,-28.2% (active),-32.2% (active),-17.8% (active),29.7%,-64.3% (active),-12.2% (active),1.53% (active),-60.2% (active),-2.52% (active),70.7%
CCc1ccc(C(=Nc2ccc(N(C)C(=O)CN3CCN(C)CC3)cc2)c2c(O)[nH]c3ccc(C(=O)OC)cc23)cc1,-27.7% (active),-46.9% (active),-34.5% (active),-58.1% (active),-61.3% (active),-61.5% (active),-65.4% (active),-69.9% (active),-48.7% (active),10.5%
CC(=O)CCS(=O)c1ccccc1 (stereo not given),85.1%,104%,104%,108%,106%,110%,105%,101%,98.4%,99.1%
N=C(N)c1ccc(-c2ccc(-c3ccc(F)cc3)s2)cc1,-24.2% (active),-55.5% (active),-28.4% (active),-87.4% (active),-70.8% (active),-80% (active),-69.8% (active),-92.4% (active),-59.4% (active),-77.1% (active)
CCN(CC)CCCC(C)Nc1c(C)cnc2cc(Cl)c(C)cc12 (stereo not given),16.5%,43.6%,96%,98.1%,85.4%,98.5%,96.3%,92.9%,96.3%,93.2%
COCC(=O)NNc1[nH]c(-c2ccc(OC)cc2)cc1C#N,102%,101%,113%,98.6%,127%,112%,22.4%,129%,104%,106%
Oc1ccccc1\C=N/N=C/C=C/c1ccccc1,71.9%,107%,103%,112%,97.7%,87.9%,101%,96.3%,106%,102%
CCCC(CCC)Oc1ccc(CCCC2=C(O)c3ccccc3C(=O)C2=O)cc1,38.9%,22.5%,34.2%,17.2%,25.1%,37.5%,46.7%,40.8%,34.6%,28.7%
CCN(CC)CCCNc1c2ccc(Cl)cc2nc2ccc(OC)cc12,-30.3% (active),-21.5% (active),4.01% (active),3.61% (active),-35.2% (active),3.94% (active),6.62% (active),-11.5% (active),34.1%,0.48% (active)
CCCCCCCCCCCCOC(=N)N(C)C,82.4%,99.7%,98.9%,99.4%,117%,97.3%,106%,92.6%,97.1%,102%
COc1ccc(/C=C2\SC(=O)N(Cc3cc(=O)oc4ccc(OC)cc34)C2=O)cc1,69.6%,64.1%,95.4%,100%,63.6%,96.6%,98.1%,84.6%,103%,95.7%
Cc1nc2ccccc2c(=O)n1-c1cccc(OCc2cn(-c3cccc(O)c3)nn2)c1,86.3%,71.5%,88.6%,111%,89.6%,103%,99.2%,91.5%,87.4%,98%
CCOc1ccc(N(C)c2ccc(/C=C/C3=[N+](C)c4ccccc4C3(C)C)cc2)cc1,-26.7% (active),-20.3% (active),-15.8% (active),40.1%,37.1%,16.9%,1.79% (active),-72.9% (active),41.7%,72.9%
CCCC[N+](C)(N)CCCC,92.1%,94.3%,99.2%,103%,108%,102%,119%,113%,115%,119%
Cc1ccc(CC(=O)O)c(C)c1,94.1%,104%,100%,98.8%,105%,108%,112%,103%,101%,101%
COC(=O)C(Cc1cnc[nH]1)N1CC(=O)N2[C@@H](c3ccccc3)SC[C@H]2C1=O (stereo not given in full),106%,105%,98.4%,103%,111%,115%,116%,111%,106%,107%
Oc1ccc(N=Nc2ccc(N=Nc3ccccc3)cc2)cc1,43.1%,24.8%,23.1%,79.3%,76%,42.6%,53.6%,18.3%,91.8%,43.4%
